# According to the supplement of paper PMC6555819:
# Experiments:
# Experiment in all cases: PBM binding z-score (relative to random genomic background probes); higher = stronger binding; sequences stand for … in GC…GCGATTGACAGCGTAGAATGAAGG
# [1] = system: RARb homodimer (NR concentration 270 nM)
# Outline: (§1)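 Each nuclear receptor dimer, without ligand, was incubated for 1 h on custom Agilent 4×180K protein-binding microarrays. Binding was detected with antibodies against each partner (one per run), and scanned fluorescence was regression-normalized. The binding z-scores are referenced to random human genomic background probes.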
# [2] = system: RARg:RXRa (NR concentration 270 nM, RXRa partner concentration 90 nM)
# Outline: as §1
# [3] = system: RARg homodimer (NR concentration 270 nM)
# Outline: as §1
# [4] = system: RXRa DBDmut IVT, anti-RXR (DBD mutation: RXRa K156A/R161A, NR concentration 90 nM)
# Outline: as §1
# [5] = system: RXRa homodimer (NR concentration 180 nM)
# Outline: as §1
# [6] = system: THRa:RXRa (NR concentration 90 nM, RXRa partner concentration 90 nM)
# Outline: as §1
# [7] = system: THRa homodimer (NR concentration 90 nM)
# Outline: as §1
# [8] = system: VDR homodimer (NR concentration 270 nM)
# Outline: as §1
Sequence,PBM binding z-score [1],PBM binding z-score [2],PBM binding z-score [3],PBM binding z-score [4],PBM binding z-score [5],PBM binding z-score [6],PBM binding z-score [7],PBM binding z-score [8]
TTACCAAGGTAAGCTGAGGTCGTTGATCCAACTC,0.571,0.164,-0.00347,0.278,0.962,4.33,1.61,1.65
GTACCAACGTGAATAGGTCGTTGATGAGTAGGCG,0.16,0.141,0.237,-0.361,0.489,-0.22,-1.03,-0.24
GCTGGTTGGTCAGTAAAAGGTCACACACCGGTCG,5.18,5.81,5.42,0.18,5.73,3.5,2.21,2.29
GTACCAAGGTGAATAGGCCGTTGATGAGTAGGCG,0.865,0.98,0.694,-0.306,0.633,1.16,0.224,-0.141
CGAACTAGGTCATTGACAGGACAGTGATTAGTAA,2.83,4.5,4.52,2.49,2.47,2.9,1.05,1.52
ATCTCTAGGTAAAGATAGTTCATTGAATGCAAAT,1.46,1.01,0.983,0.467,0.854,1.28,0.302,1.98
AGAATGAGGTTATACGTAGATCAAGGAAGAAAGT,0.606,1.96,1.11,1.82,2.3,2.04,0.406,0.854
AGTCAAATTTCAGGACGAGGTAACGTAAAGCACG,0.179,0.276,0.438,-0.237,0.24,2.29,1.82,0.197
TATACAGGGTCAAAGGCCATAGTACGAATGTCGA,3.79,5.96,5.29,3.05,7.75,3.78,0.843,3.25
CGTCCAAGGTAATAGGAGGTCAGTGAAGACAGAT,2.88,2.11,2.21,0.17,1.8,3.94,1.27,1.2
ACAGAAAGGTGATGAAGGTAACTCAGGCTATCAT,0.99,1.18,1.35,0.11,1,1.44,0.0697,-0.00913
CCTTACGGGTCACTGGCAGGTTATAGCATTTGGA,3.16,5.81,4.75,1.66,4.96,3.14,0.323,1.16
CATACTGGGCCATCAGGTCATTGATATCAACGTT,2.78,2.53,2.08,0.904,1.61,3.29,3.27,2.38
CGTCGAAGGTCAGCAGGTCAGTGAAAGCGACGTG,4.94,6.48,6.93,1.34,5.06,2.88,0.495,1
CAAACTAGGTCGAGGTCAAAGTCGGTTTGTGCCA,4.43,5.24,4.79,2.93,5.63,4.31,3.49,5.19
TCTTGTAGATCAAGCGGGTTAAGAAAGCCTGAGT,0.106,-0.294,-0.546,0.628,0.204,0.221,-0.488,-0.0254
GCTGCTAGGTCAGGTTGCTCAGCTAACGGGTACG,2.14,2.32,2.99,0.623,0.855,1.49,0.194,0.297

Sequence,PBM binding z-score [1],PBM binding z-score [2],PBM binding z-score [3],PBM binding z-score [4],PBM binding z-score [5],PBM binding z-score [6],PBM binding z-score [7],PBM binding z-score [8]
ATATGTAGGTTACACCCGGGTCATTCAGGCTATG,3.06,3.97,2.06,0.528,3.23,3.77,2.45,2.67
CCCGACAGGTGAGAAGGTAACTCAGCCTCGATTA,0.604,0.562,0.328,-0.142,0.298,0.229,0.474,-0.11
ATCTCAAGGTAAAGATAGTTCAGTGAATGCAAAT,0.976,1.03,1.11,0.292,0.564,1.53,0.311,0.351
CGTCCAAGGTCAGCAGGTCATTGAAAGCGACGTG,5.08,6.83,6.69,2.59,6.04,4.26,2.98,2.36
AATCAAAGTTCAGGACGAGGTAACGTAAAGCACG,3.22,4.66,4.55,2.68,2.92,3.92,1.58,2.06
CAAACTAGGTCAAAGGTCAATGTCGAGCCAACCA,5.2,8.62,7.28,3.16,9.99,4.71,1.71,3.03
CGTCCAAGGTCAATGCTAGGTCCGTGAAAGCATT,3.83,5.71,5.7,3.67,4.55,3.82,2.12,2.96
GCTCGGAGGACAAGGTAAGAGCTTTGTCCGTAGA,-0.035,-0.119,0.491,-0.345,-0.527,0.97,-0.444,-0.59
ATCTCTTGGTAACAAGTTCAGTGAAAGAGAGGAC,1.67,0.629,1,1.09,0.531,0.831,0.489,2.61
ATCTCTAGGTAACCAAGTTCTGTGAATGCCGAAC,0.202,0.225,0.194,-0.0032,0.246,0.718,0.76,0.355
TCTTGTAGATCATGCAGGTTAAGAAAGCCTGAGT,0.268,0.108,0.0949,0.784,0.65,0.509,-0.0439,0.115
CCTCGGAGGACAACACGAGGTCAGAGCTGCCAGA,3.53,3.58,3.22,0.871,2.23,3.57,2.8,1.85
ATCTCTAGGTAAGATTCAGTTCAGTGAAGAACGC,0.59,0.513,0.134,0.381,0.0885,0.976,0.542,1.31
CGAACTAGGTCACCGGAAGGTCAAAGTCCGCATG,5.45,8.27,7.14,2.43,6.38,4.36,2.81,4.01
CATACAGGGTCAGCTAGGCCATAGTAGGGACGGC,3.28,4.35,4.7,1.7,4.53,3.22,0.737,1.1
GGAACGAGGGCGAAGTTGATAGCATCTGTCGACG,-0.341,0.0412,0.2,1.17,0.297,-0.192,-0.526,0.152
AGTCAAAGTTAAGGACGAGGTAACGTAAAGCACG,0.455,0.647,0.899,-0.752,0.474,3.19,2.65,-0.263
